Measured values as given in ChEMBL document CHEMBL2218924, “A broad activity screen in support of a chemogenomic map for kinase signalling research and drug discovery” (Biochem J, 2013).

Each compound was assayed against Serine/threonine-protein kinase pim-3 (Homo sapiens) (UniProt Q86V86). Conditions: at 1 µM.

Row | SMILES | residual activity [%]
1 | COc1ccc(CNc2nc(N(CCO)CCO)nc3c2ncn3C(C)C)cc1 | 87
2 | O=C1NC(=O)c2c1c1c3ccccc3[nH]c1c1[nH]c3cc(Br)ccc3c21 | 29
3 | O=C1Nc2ccccc2/C1=C1/Nc2ccccc2/C1=N\OCCC(O)CO (stereo not given) | 75
4 | COc1cccc(-c2cc(=O)c3ccccc3o2)c1N | 89
5 | CO[C@H]1C[C@@H]2CC[C@@H](C)[C@@](O)(O2)C(=O)C(=O)N2CCCC[C@H]2C(=O)O[C@H]([C@H](C)C[C@@H]2CC[C@@H](O)[C@H](OC)C2)CC(=O)[C@H](C)/C=C(\C)[C@@H](O)[C@@H](OC)C(=O)[C@H](C)C[C@H](C)/C=C/C=C/C=C/1C | 97
6 | CC(=O)O/N=C1\C(=C2\C(=O)Nc3cc(Br)ccc32)Nc2ccccc21 | 84
7 | O=[N+]([O-])c1ccc(-c2nc(-c3ccc(F)cc3)c(-c3ccncc3)[nH]2)cc1 | 86
8 | COc1cc2ncnc(Nc3ccc(O)c(Br)c3)c2cc1OC | 87
9 | N#Cc1cnc2cnc(NCc3cccnc3)cc2c1Nc1ccc(F)c(Cl)c1 | 97
10 | Cc1ccc(NC2=CC(=O)c3sc(C)nc3C2=O)cc1 | 91
11 | CC[n+]1c(/C=C/N(C)c2ccccc2)n(-c2ccccc2)c2ccc(-c3nc4ccccc4s3)cc21 | 105
12 | O=c1c2ccccc2[nH]c(=S)n1CCN1CCC(=C(c2ccc(F)cc2)c2ccc(F)cc2)CC1 | 98
13 | COc1ccc(OC)c2c(=S)c3ccccc3[nH]c12 | 88
14 | Cn1cnc2cc3c(Nc4cccc(Br)c4)ncnc3cc21 | 92
15 | NC(=O)c1ccc2[nH]c(-c3ccc(Oc4ccc(Cl)cc4)cc3)nc2c1 | 83
16 | Oc1n[nH]c2nnc(-c3c(-c4ccccc4)nn4ccccc34)cc12 | 85
17 | COc1ccc(C(=O)Nc2sc3c(c2C(N)=O)CCCC3)cc1OC | 92
18 | COc1cc2ncnc(Nc3ccc(Oc4ccccc4)cc3)c2cc1OC | 95

Row | SMILES | residual activity [%]
19 | Nc1cccc(-c2cc3c(Oc4cccc(O)c4)ncnc3[nH]2)c1 | 86
20 | O=Nc1c(-c2c(O)[nH]c3ccccc23)[nH]c2ccccc12 | 94
21 | Cc1nc(-c2ccccc2)c(-c2ccncc2)o1 | 93
22 | CNc1cc2c(Nc3cccc(Br)c3)ncnc2cn1 | 96
23 | O=C1Nc2cc(Br)ccc2/C1=C1/Nc2ccccc2/C1=N\O | 78
24 | Cc1ccc(S(=O)(=O)/C=C/C#N)cc1 | 91
25 | CC(C)n1cnc2c(NCc3ccccc3)nc(NCCCO)nc21 | 93
26 | CCC(=O)Nc1ccc2ncnc(Nc3cccc(Br)c3)c2c1 | 92
27 | C[C@@H](N)[C@H]1CC[C@H](C(=O)Nc2ccncc2)CC1 | 98
28 | O=C1NC(=O)c2cc(Nc3ccc(F)cc3)c(Nc3ccc(F)cc3)cc21 | 94
29 | CO[C@H]1[C@@H](OC)C[C@H](C)[C@@H](OC)C2=CC(=O)C=C(NC(=O)/C(C)=C/C=C/[C@H](OC)[C@@H](OC(N)=O)/C(C)=C/[C@@H]1C)C2=O | 98
30 | Oc1ccc(Nc2nc(-c3ccc(Cl)cc3)cs2)cc1 | 93
31 | O=c1cc(-c2cccc3c2Sc2ccccc2S3)oc(N2CCOCC2)c1 | 102
32 | O=C1NC(=O)/C(=C/c2ccc3c(c2)OC(F)(F)O3)S1 | 88
33 | Ic1cccc(CSc2nnc(-c3ccncc3)o2)c1 | 78
34 | Cn1nc2c3c(cccc31)C(=O)c1ccccc1-2 | 80
35 | CC(C)n1cnc2/c(=N/c3cccc(Cl)c3)nc(NCCO)[nH]c21 | 84
